Test results: PubChem BioAssay (NCI)
This is part of a sample that, as a whole, favours compounds with a hit. Of some 83,000 tested, about 20% had one in any assay.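 96-well plates, one dose, 48 hours. Percent growth reported; active if below 10.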 The source made the active and inactive calls.

Tests used:
Assay in all cases: NCI-60 one-dose screen, 48 h (100 = growth as untreated, 0 = no growth, -100 = all killed)
Details in all cases: 10 µM unless noted
HCT-15 colon = system: HCT-15 colon
HT29 colon = system: HT29 colon
SNB-75 CNS = system: SNB-75 CNS
SNB-19 CNS = system: SNB-19 CNS
U251 CNS = system: U251 CNS
PC-3 prostate = system: PC-3 prostate
SK-MEL-5 melanoma = system: SK-MEL-5 melanoma
UACC-62 melanoma = system: UACC-62 melanoma
LOX IMVI melanoma = system: LOX IMVI melanoma
SK-MEL-28 melanoma = system: SK-MEL-28 melanoma
SK-MEL-2 melanoma = system: SK-MEL-2 melanoma
EKVX NSCLC = system: EKVX NSCLC
SN12C renal = system: SN12C renal
UO-31 renal = system: UO-31 renal
TK-10 renal = system: TK-10 renal
ACHN renal = system: ACHN renal
A498 renal = system: A498 renal
CCRF-CEM leukemia = system: CCRF-CEM leukemia
MOLT-4 leukemia = system: MOLT-4 leukemia
CAKI-1 renal = system: CAKI-1 renal

Measured: growth

COc1ccc(CC(C#N)c2cc3ccccc3[nH]2)cc1 (configuration not stated)
inactive: HCT-15 colon 91.5% | HT29 colon 96.5% | SNB-75 CNS 78.2% | SNB-19 CNS 92.8% | U251 CNS 89.3% | PC-3 prostate 75.6% | SK-MEL-5 melanoma 91.6% | UACC-62 melanoma 75% | LOX IMVI melanoma 92% | SK-MEL-28 melanoma 95% | SK-MEL-2 melanoma 113% | EKVX NSCLC 95.9% | SN12C renal 92.7% | UO-31 renal 61.5% | TK-10 renal 118% | ACHN renal 93.9% | A498 renal 84.2% | MOLT-4 leukemia 98.1%
active: CCRF-CEM leukemia -27.2%

CN(C)C1CCN(Cc2ccc(NC(=O)c3cncc(C#Cc4cnc(N)c5ncccc45)c3)cc2C(F)(F)F)CC1
inactive: HCT-15 colon 53.2% | HT29 colon 19.3% | SNB-75 CNS 127% | SNB-19 CNS 97.8% | PC-3 prostate 80.6% | SK-MEL-5 melanoma 50.6% | UACC-62 melanoma 91.5% | LOX IMVI melanoma 63.7% | SK-MEL-2 melanoma 79.9% | EKVX NSCLC 93.5% | SN12C renal 93.1% | UO-31 renal 89.3% | TK-10 renal 128% | A498 renal 85.2% | MOLT-4 leukemia 24.7%
active: U251 CNS -51.5% | SK-MEL-28 melanoma -53.9% | ACHN renal -90.9% | CCRF-CEM leukemia 4.13%

O=c1oc2ccccc2cc1C1=NN=C(SCc2ccccc2)SC1
inactive: HCT-15 colon 101% | HT29 colon 105% | SNB-75 CNS 85.7% | SNB-19 CNS 103% | U251 CNS 92.2% | PC-3 prostate 94% | SK-MEL-5 melanoma 100% | UACC-62 melanoma 101% | LOX IMVI melanoma 99.7% | SK-MEL-28 melanoma 109% | SK-MEL-2 melanoma 116% | EKVX NSCLC 101% | SN12C renal 103% | UO-31 renal 73.7% | TK-10 renal 108% | ACHN renal 96.9% | A498 renal 119% | CCRF-CEM leukemia 95.3% | MOLT-4 leukemia 97%

C#Cc1cccc(Nc2ncnc3ccc(-c4cncc(NS(C)(=O)=O)c4)cc23)c1
inactive: HCT-15 colon 55.9% | HT29 colon 20.7% | SNB-75 CNS 30.6% | SNB-19 CNS 35.2% | PC-3 prostate 26.8% | UACC-62 melanoma 33.4% | SK-MEL-28 melanoma 41.4% | SN12C renal 24.2% | UO-31 renal 38.4% | ACHN renal 33.2% | CCRF-CEM leukemia 14%
active: U251 CNS 4.32% | SK-MEL-5 melanoma -75.7% | LOX IMVI melanoma 7.21% | SK-MEL-2 melanoma -39.7% | EKVX NSCLC 4.65% | TK-10 renal -3.64% | A498 renal -10.7% | MOLT-4 leukemia -28.3%

C=C1CC[C@@H]2[C@](C)(COC(C)=O)[C@H](OC(C)=O)CC[C@@]2(C)[C@@H]1CC(Sc1ccccc1)C1=CCOC1=O (some centres not stated)
active: HCT-15 colon -38.4% | HT29 colon -39.3% | UACC-62 melanoma -1.75% | LOX IMVI melanoma -83.9% | SK-MEL-28 melanoma 6.34% | SK-MEL-2 melanoma -1.66% | SN12C renal 1.3% | ACHN renal -13.7% | CCRF-CEM leukemia -5.24% | MOLT-4 leukemia -3.93%
inactive: SNB-75 CNS 87% | SNB-19 CNS 51.8% | U251 CNS 22.9% | PC-3 prostate 36.4% | SK-MEL-5 melanoma 13.5% | EKVX NSCLC 57.7% | UO-31 renal 35.6% | TK-10 renal 11.4% | A498 renal 86.3%

CCOC(=O)c1cc(C(=O)c2cc(OC)c(OC)c(OC)c2)n2ccc(-c3ccncc3)cc12
inactive: HCT-15 colon 99.4% | HT29 colon 91.5% | SNB-75 CNS 88.8% | SNB-19 CNS 94.4% | U251 CNS 93.2% | PC-3 prostate 75.2% | SK-MEL-5 melanoma 82.8% | UACC-62 melanoma 98.4% | LOX IMVI melanoma 99% | SK-MEL-28 melanoma 110% | SK-MEL-2 melanoma 86.5% | EKVX NSCLC 101% | SN12C renal 97.8% | UO-31 renal 70.3% | TK-10 renal 100% | ACHN renal 99.8% | CAKI-1 renal 84.5% | A498 renal 85.6% | MOLT-4 leukemia 115%

CS(=O)(=O)Nc1cc(-c2ccc3ncnc(Nc4c(Cl)ccc5c4OCO5)c3c2)cnc1Cl
inactive: ACHN renal 11.7%
active: HCT-15 colon -18% | HT29 colon -12.9% | SNB-75 CNS -19.5% | SNB-19 CNS -4.15% | U251 CNS -30.4% | PC-3 prostate 2.75% | SK-MEL-5 melanoma -93% | UACC-62 melanoma -52% | LOX IMVI melanoma -51.2% | SK-MEL-28 melanoma -6.42% | SK-MEL-2 melanoma -65.7% | EKVX NSCLC -34.1% | SN12C renal 9.89% | UO-31 renal -71.4% | TK-10 renal -59.4% | A498 renal -65.3% | MOLT-4 leukemia -15.1%

Cc1ccc(-c2nn(-c3ccccc3)cc2C=C2C(=O)ON=C2C(C)C)cc1
active: LOX IMVI melanoma 2% | MOLT-4 leukemia -15.6%
inactive: HCT-15 colon 63% | HT29 colon 44.5% | SNB-75 CNS 70.3% | SNB-19 CNS 78.4% | U251 CNS 52.4% | PC-3 prostate 63.5% | SK-MEL-5 melanoma 87.1% | UACC-62 melanoma 75.8% | SK-MEL-28 melanoma 88.7% | SK-MEL-2 melanoma 84.5% | EKVX NSCLC 102% | SN12C renal 75.9% | UO-31 renal 72% | TK-10 renal 86.9% | ACHN renal 89.3% | CAKI-1 renal 61.3% | A498 renal 84.9%

CC[C@]12C=CCN3CC[C@@]4(c5cc(NC(=O)CCC(=O)OCc6cn(Cc7ccc(F)cc7)nn6)c(OC)cc5N(C)[C@H]4[C@@](O)(C(=O)OC)[C@@H]1OC(C)=O)[C@@H]32
inactive: HCT-15 colon 105% | HT29 colon 103% | SNB-75 CNS 97% | SNB-19 CNS 98.5% | U251 CNS 101% | PC-3 prostate 93.8% | SK-MEL-5 melanoma 112% | UACC-62 melanoma 98% | LOX IMVI melanoma 99.3% | SK-MEL-28 melanoma 109% | SK-MEL-2 melanoma 109% | EKVX NSCLC 101% | SN12C renal 96.4% | UO-31 renal 85.8% | TK-10 renal 94% | ACHN renal 101% | CAKI-1 renal 89.7% | A498 renal 109% | MOLT-4 leukemia 104%

Cc1nc(N2CCOCC2)sc1S(N)(=O)=O
active: SNB-75 CNS -0.593%
inactive: HCT-15 colon 105% | HT29 colon 102% | SNB-19 CNS 102% | U251 CNS 92.9% | PC-3 prostate 92.3% | SK-MEL-5 melanoma 100% | UACC-62 melanoma 94% | LOX IMVI melanoma 95.8% | SK-MEL-28 melanoma 104% | SK-MEL-2 melanoma 98.6% | EKVX NSCLC 101% | SN12C renal 94.5% | UO-31 renal 86.5% | TK-10 renal 90.1% | ACHN renal 100% | A498 renal 93.4% | CCRF-CEM leukemia 105% | MOLT-4 leukemia 107%

COc1ccc2cc(C(=O)c3coc4ccc(O)cc34)ccc2c1
inactive: HCT-15 colon 103% | HT29 colon 95.6% | SNB-75 CNS 101% | SNB-19 CNS 104% | U251 CNS 103% | PC-3 prostate 95.5% | SK-MEL-5 melanoma 99.5% | UACC-62 melanoma 98.7% | LOX IMVI melanoma 97.4% | SK-MEL-28 melanoma 111% | SK-MEL-2 melanoma 97% | EKVX NSCLC 103% | SN12C renal 98.8% | UO-31 renal 68.4% | TK-10 renal 103% | ACHN renal 107% | CAKI-1 renal 92.6% | A498 renal 105% | MOLT-4 leukemia 81.1%

NC(=O)c1c(NC(=O)c2ccccc2)sc2c1CCC(=O)C2
inactive: HCT-15 colon 12.4% | SNB-19 CNS 18.6% | U251 CNS 17.6% | PC-3 prostate 10.1% | UACC-62 melanoma 10.7% | LOX IMVI melanoma 17.6% | SK-MEL-28 melanoma 34.9% | SK-MEL-2 melanoma 12.7% | EKVX NSCLC 19.2% | SN12C renal 12.2% | TK-10 renal 54.9% | A498 renal 92.3%
active: HT29 colon 9.53% | SNB-75 CNS -3.05% | SK-MEL-5 melanoma -57.6% | UO-31 renal 0.418% | ACHN renal 7.58% | CAKI-1 renal -8.25% | MOLT-4 leukemia 5.67%

Nc1ncnc2c1N=C(c1ccc3c(c1)OCO3)CC(c1ccc([N+](=O)[O-])cc1)N2 (configuration not stated)
inactive: HCT-15 colon 77% | HT29 colon 86.6% | SNB-75 CNS 59.5% | SNB-19 CNS 86.6% | U251 CNS 86.8% | PC-3 prostate 47% | SK-MEL-5 melanoma 70.3% | UACC-62 melanoma 64.8% | LOX IMVI melanoma 75.5% | SK-MEL-28 melanoma 110% | SK-MEL-2 melanoma 60.8% | EKVX NSCLC 87.4% | SN12C renal 84% | UO-31 renal 64.1% | TK-10 renal 112% | ACHN renal 82.4% | A498 renal 67.3% | MOLT-4 leukemia 99.3%

CCNC(=O)c1[nH]cc(-c2ccccc2)c1-c1cc(OC)c2c(c1OC)OCO2
inactive: HCT-15 colon 103% | HT29 colon 112% | SNB-75 CNS 91.4% | SNB-19 CNS 98.6% | U251 CNS 103% | PC-3 prostate 93.1% | SK-MEL-5 melanoma 89.8% | UACC-62 melanoma 92.2% | LOX IMVI melanoma 95.1% | SK-MEL-28 melanoma 108% | SK-MEL-2 melanoma 99.9% | EKVX NSCLC 96.9% | SN12C renal 98.7% | UO-31 renal 76% | TK-10 renal 106% | ACHN renal 99.1% | A498 renal 77.1% | CCRF-CEM leukemia 101% | MOLT-4 leukemia 98.9%

COc1ccc(-c2cn(-c3cc(OC)c(OC)c(OC)c3)c(=O)n2C(C)=O)cc1
inactive: HCT-15 colon 90.9% | HT29 colon 85.4% | SNB-75 CNS 88.3% | SNB-19 CNS 92.9% | U251 CNS 97.6% | PC-3 prostate 105% | SK-MEL-5 melanoma 94% | UACC-62 melanoma 84.2% | LOX IMVI melanoma 95.5% | SK-MEL-28 melanoma 103% | SK-MEL-2 melanoma 86.3% | EKVX NSCLC 91% | SN12C renal 91.3% | UO-31 renal 84.3% | TK-10 renal 98.9% | ACHN renal 87.1% | CAKI-1 renal 12.1% | A498 renal 68.3% | MOLT-4 leukemia 75.1%

C#CCOc1ccc2ncnc(Nc3ccc(NC(=O)CCl)cc3)c2c1
inactive: SNB-75 CNS 42% | SK-MEL-28 melanoma 36.2% | CAKI-1 renal 35.8% | A498 renal 55.9%
active: HCT-15 colon -32.4% | HT29 colon -60% | SNB-19 CNS -22.2% | U251 CNS -83.7% | PC-3 prostate 6.66% | SK-MEL-5 melanoma -90.6% | UACC-62 melanoma -10.1% | LOX IMVI melanoma -80.1% | SK-MEL-2 melanoma -7.65% | EKVX NSCLC -0.0323% | SN12C renal -13.2% | UO-31 renal -25.8% | TK-10 renal 1.64% | ACHN renal -51.2% | MOLT-4 leukemia -8.27%
